Experiment [1] is described as follows: qHTS assay to identify small molecule agonists of the peroxisome proliferator-activated receptor delta (PPARd) signaling pathway - cell viability counter screen (AID 743211). Also: nearly all actives have a fitted effect of over 55% in size. Also: potency is read from the fitted curve at half-maximal effect. The essentials:
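Multiplexed format: after the 2 h room-temperature LiveBLAzer B/G FRET step, CellTiter-Glo was added to the same wells. Luminescence after 30 min gave cell viability; compound exposure was 17 h at 37C.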
(In general: In qHTS, concentration-response curves come from the screen itself.)

Experiment [2] can be described thus: qHTS assay to identify small molecule antagonists of the peroxisome proliferator-activated receptor delta (PPARd) signaling pathway - cell viability counter screen (AID 743213). Also: nearly all actives have a fitted effect of over 50% in size. Also: potency is read from the fitted curve at half-maximal effect. Summed up:
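In this counter screen, HEK293H cells carrying a UAS-beta-lactamase reporter are co-treated with test compounds and 300 nM L165041 (final) for 17 h at 37 C; cell viability is quantified by CellTiter-Glo luminescence.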

The nature of experiment [3]: qHTS assay to identify small molecule agonists of the farnesoid-X-receptor (FXR) signaling pathway - cell viability counter screen (AID 743218). Also: nearly all actives have a fitted effect of over 45% in size. Also: potency is read from the fitted curve at half-maximal effect. The essentials:
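Readout: CellTiter-Glo luminescence, 30 min RT, multiplexed after the FXR-bla FRET reading. HEK 293T FXR-UAS-bla cells received compound 5 h post-plating and were incubated 16 h at 37 C.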

For experiment [4], the target named is Bile acid receptor (Homo sapiens) (UniProt Q96RI1). Description: qHTS assay to identify small molecule agonists of the farnesoid-X-receptor (FXR) signaling pathway (AID 743220; active = well fitted activation curve with a large enough effect in the signal ratio in the repeat runs, not every such curve was filed as active; the % refers to the signal ratio). Summed up:
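FXR-UAS-bla HEK 293T cells carrying a UAS-driven beta-lactamase reporter were plated for 5 h at 37C/5% CO2, then exposed to DMSO-dissolved Tox21 10K compounds for 16 h at 37C. A LiveBLAzer B/G FRET substrate was loaded for 2 h at room temperature before fluorescence reading.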

Experiment [5] addresses Peroxisome proliferator-activated receptor delta (Homo sapiens) (UniProt Q03181). Description: qHTS assay to identify small molecule agonists of the peroxisome proliferator-activated receptor delta (PPARd) signaling pathway (AID 743212; calls by dose curve;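 also: HEK293H cells with PPARd UAS beta-lactamase reporter GeneBLAzer system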). Summed up:
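Steps: seed PPARd-bla HEK293H cells; incubate 5 h, 37 C, 5% CO2; add compounds in DMSO; incubate, 37 C; add LiveBLAzer B/G FRET substrate; hold 2 h at room temperature; measure fluorescence.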

Experiment [6] can be described thus: qHTS assay to identify small molecule antagonists of the farnesoid-X-receptor (FXR) signaling pathway - cell viability counter screen (AID 743221; active = well fitted cell-killing curve with a large enough effect in the repeat runs, not every such curve was filed as active; also: nearly all actives have a fitted effect of over 50% in size; also: potency is read from the fitted curve at half-maximal effect). Summed up: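 CellTiter-Glo, 30 min RT, luminescence; same wells as the LiveBLAzer FRET read. Cells: FXR-UAS-bla HEK 293T. Treatment: compound with chenodeoxycholic acid 50 uM final, 16 h at 37 C.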
For experiment [7], the target named is Vitamin D3 receptor (Homo sapiens) (UniProt P11473). The experiment is described as follows: qHTS assay to identify small molecule agonists of the vitamin D receptor (VDR) signaling pathway (AID 743222; calls by dose curve). The essentials: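 Following 4 h attachment at 37C, VDR-bla cells (2,000 per well) received DMSO-dissolved compounds or controls. After 16 h incubation, LiveBLAzer B/G FRET substrate was added and fluorescence read 2 h later at room temperature.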

Experiment [8] deals with Bile acid receptor (Homo sapiens) (UniProt Q96RI1). Description: qHTS assay to identify small molecule antagonists of the farnesoid-X-receptor (FXR) signaling pathway (AID 743217; active = well fitted inhibition curve with a large enough effect in the signal ratio in the repeat runs, not every such curve was filed as active; the % refers to the signal ratio; also: potency is read from the fitted curve at half-maximal effect). Summed up:
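FRET fluorescence after 2 h room-temperature LiveBLAzer loading gives the readout. Prior step: FXR-bla HEK 293T cells, seeded and incubated 5 h, received test compounds plus 50 uM final CDCA for 16 h at 37 °C.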

Experiment [9] addresses Peroxisome proliferator-activated receptor delta (Homo sapiens) (UniProt Q03181). Description: qHTS assay to identify small molecule antagonists of the peroxisome proliferator-activated receptor delta (PPARd) signaling pathway (AID 743215; active = well fitted inhibition curve with a large enough effect in the signal ratio in the repeat runs, not every such curve was filed as active; the % refers to the signal ratio;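 also: cells stimulated with agonist L165041 at 300 nM final during compound exposure; potency is read from the fitted curve at half-maximal effect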). Summed up:
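Fluorescence from cleaved LiveBLAzer B/G FRET substrate (2 h, room temperature) reports PPARd-driven beta-lactamase in HEK293H UAS-bla cells. Cells had been treated 17 h at 37 C with compound plus 300 nM final L165041.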

Experiment [10] deals with Vitamin D3 receptor (Homo sapiens) (UniProt P11473). The experiment is described as follows: qHTS assay to identify small molecule antagonists of the vitamin D receptor (VDR) signaling pathway (AID 743223; active = well fitted inhibition curve with a large enough effect in the signal ratio in the repeat runs, not every such curve was filed as active; the % refers to the signal ratio). Summed up:
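After VDR-bla cells are plated and left 4 h at 37C, DMSO-dissolved compounds and 3 nM (final) calcitriol agonist are added. Incubation continues 16 h at 37C; FRET beta-lactamase substrate then develops 2 h at room temperature.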

Where “and” joins values, the source holds several entries; their conditions need not be identical. Equal entries are not always repeated. Results filed as inconclusive are left out. Calls of active or inactive are those of the source. Unless noted, calls follow the shape of the dose curve; as a rule, active = well fitted curve in the direction sought with a large enough effect in the repeat runs; inconclusive = weak or mixed curves; inactive = no such curve, though single readings can be large; an effect the other way counts as inactive or inconclusive.

Chain of Bile acid receptor (Homo sapiens) (Q96RI1 whole entry, looked up): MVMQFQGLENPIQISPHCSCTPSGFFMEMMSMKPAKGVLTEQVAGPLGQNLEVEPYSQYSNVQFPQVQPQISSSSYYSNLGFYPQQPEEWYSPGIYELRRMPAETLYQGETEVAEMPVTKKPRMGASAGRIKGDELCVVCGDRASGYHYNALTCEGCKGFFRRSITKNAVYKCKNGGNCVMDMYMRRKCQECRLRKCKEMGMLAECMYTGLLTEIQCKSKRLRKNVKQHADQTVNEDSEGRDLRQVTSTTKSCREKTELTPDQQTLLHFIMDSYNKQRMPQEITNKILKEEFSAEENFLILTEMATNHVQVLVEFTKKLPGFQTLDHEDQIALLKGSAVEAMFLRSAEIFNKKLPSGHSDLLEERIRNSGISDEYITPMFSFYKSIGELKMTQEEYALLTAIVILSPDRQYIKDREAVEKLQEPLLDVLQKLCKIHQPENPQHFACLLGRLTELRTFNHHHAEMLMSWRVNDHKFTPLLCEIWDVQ
Chain of Peroxisome proliferator-activated receptor delta (Homo sapiens) (Q03181 whole entry, looked up): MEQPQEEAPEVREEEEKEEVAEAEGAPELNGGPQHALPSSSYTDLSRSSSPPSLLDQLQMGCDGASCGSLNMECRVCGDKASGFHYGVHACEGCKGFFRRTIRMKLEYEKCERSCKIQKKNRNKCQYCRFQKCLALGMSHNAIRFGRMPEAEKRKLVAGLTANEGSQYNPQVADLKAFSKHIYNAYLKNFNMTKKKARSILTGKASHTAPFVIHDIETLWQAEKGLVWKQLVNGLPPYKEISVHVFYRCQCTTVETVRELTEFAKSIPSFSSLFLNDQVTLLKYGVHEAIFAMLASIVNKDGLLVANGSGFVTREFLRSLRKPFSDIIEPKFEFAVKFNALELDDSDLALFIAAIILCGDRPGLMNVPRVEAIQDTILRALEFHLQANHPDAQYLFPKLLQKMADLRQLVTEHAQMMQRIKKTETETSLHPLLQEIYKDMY
Chain of Vitamin D3 receptor (Homo sapiens) (P11473 whole entry, looked up): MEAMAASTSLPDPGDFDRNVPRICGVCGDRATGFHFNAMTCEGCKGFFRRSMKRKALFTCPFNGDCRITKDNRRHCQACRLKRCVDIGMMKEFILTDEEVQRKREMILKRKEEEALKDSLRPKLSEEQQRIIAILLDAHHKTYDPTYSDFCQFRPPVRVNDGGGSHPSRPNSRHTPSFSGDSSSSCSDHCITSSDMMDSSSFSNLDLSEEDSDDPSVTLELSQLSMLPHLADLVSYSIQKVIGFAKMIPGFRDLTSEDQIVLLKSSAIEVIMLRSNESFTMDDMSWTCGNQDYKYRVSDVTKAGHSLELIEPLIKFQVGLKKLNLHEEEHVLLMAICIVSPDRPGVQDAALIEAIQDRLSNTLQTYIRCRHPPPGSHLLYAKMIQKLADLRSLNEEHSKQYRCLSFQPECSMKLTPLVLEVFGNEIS

Turning to `O=C(CCl)Nc1ccccc1`, the Potency in experiment [1] was 49 µM (active). Further, the Potency entry in [2] and in experiment [3] was “inactive” each time. Besides, the molecule was called inactive in [4].

With `CCN(CC)c1c([N+](=O)[O-])cc(C(F)(F)F)c(N)c1[N+](=O)[O-]`, the Potency result in [1], in [5], in experiment [2], in [6] and in experiment [7] was “inactive” throughout.

On to `CC1(c2ccc(Oc3ccccc3)cc2)OC(=O)N(Nc2ccccc2)C1=O` (centres undefined), for which the Potency in experiment [1] was 49.3 µM (active); in experiment [2], 43.9 µM (active); in experiment [3], 39.1 µM (active). Besides, in [4], the molecule was called inactive.

Turning to `FC(Cl)(Cl)Cl`, the Potency result in [1], in [2], in experiment [8], in experiment [3], in experiment [6] and in experiment [7] was “inactive” throughout. The call in [4] was inactive.

In the case of `CCOc1cc(C(C)(C)C)ccc1C1COC(c2c(F)cccc2F)=N1` (centres undefined), the Potency in [1] was 29.7 µM (active); in experiment [2], 33.4 µM (active); in [9] it was 29.7 µM (active); in [3] it was 33.4 µM (active); in [6] it was 29.7 µM (active).

`C[C@H]1O[C@@H](O[C@H]2[C@@H](O)C[C@H](O[C@H]3[C@@H](O)C[C@H](O[C@H]4CC[C@@]5(C)[C@H](CC[C@@H]6[C@@H]5CC[C@]5(C)[C@@H](C7=CC(=O)OC7)CC[C@]65O)C4)O[C@@H]3C)O[C@@H]2C)C[C@H](O)[C@@H]1O`: the Potency in experiment [1] is 0.119 µM (active); in [2] it was 19.6 nM (active) and 84.1 nM (active); in experiment [3] it was 0.0311 µM (active); in [6], 0.0139 µM (active). In [4], the molecule was called inactive.

For `COP(=O)(OC)SCn1c(=O)oc2cc(Cl)cnc21`, the Potency result in experiment [1], in experiment [5], in [2], in experiment [6] and in experiment [7] was “inactive” each time.

As for `C[C@]12CC[C@@H]3c4ccc(OC(=O)N(CCCl)CCCl)cc4CC[C@H]3[C@@H]1CC[C@@H]2O`, the Potency entry in experiment [1] and in experiment [5] was “inactive” in each case. The Potency in [8] was 21.1 µM (active). Also, the call in experiment [4] was inactive.

Take `C[C@@H]1O[C@@H](O[C@H]2C[C@@H](O)[C@]3(CO)[C@H]4[C@H](O)C[C@]5(C)[C@@H](C6=CC(=O)OC6)CC[C@]5(O)[C@@H]4CC[C@]3(O)C2)[C@H](O)[C@H](O)[C@H]1O`: the Potency in experiment [1] is 46.5 nM (active) and 188 nM (active); in [2], 16.5 nM (active) and 133 nM (active).

In the case of `C=CC(=O)OCCCCOC(=O)C=C`, the Potency in experiment [1] was 49 µM (active); in experiment [2] it was 43.6 µM (active); in experiment [3] it was 54.9 µM (active).

Regarding `CCCN(CC)CC1COC2(CCC(C(C)(C)C)CC2)O1` (centres undefined), the Potency entry in experiment [1], in experiment [5], in experiment [2], in experiment [3], in experiment [6] and in [7] was “inactive” throughout. Also, the Potency result in experiment [10] was “inactive”.

`CC(=O)[O-].CC(=O)[O-].O.O.[Cd+2]`: the Potency is 0.765 µM (active) in experiment [1], 19.2 µM (active) in experiment [2], 1.53 µM (active) in experiment [3] and 1.21 µM (active) in [6].

Turning to `COc1cc(N)c(Cl)cc1C(=O)NC1CN2CCC1CC2` (centres undefined), the Potency entry in experiment [1], in [2], in [3] and in [6] was “inactive” throughout.

For the molecule `CCCCCCCCCCCCCC[P+](CCCCCC)(CCCCCC)CCCCCC` (tested in a mixture with another compound), the Potency in [1] is 2.46 µM (active); in [2] it was 11 µM (active); in experiment [3], 7.76 µM (active); in [6] it was 6.92 µM (active).

As to `Oc1ccc(C2(c3ccc(O)cc3)c3ccccc3-c3ccccc32)cc1`, the figures for the Potency in [1], in experiment [2] and in experiment [3] were 43.6 µM (active), 13.8 µM (active) and 54.9 µM (active), respectively. In addition, the Potency entry in experiment [7] was “inactive”.

As for `O=[N+]([O-])O.O=[N+]([O-])O.[Cd]`, the Potency in experiment [1] is 1.95 µM (active); in experiment [2], 5.49 µM (active); in experiment [3], 12.3 µM (active); in experiment [6], 6.16 µM (active).

In the case of `CN(C)C(=S)S`, the Potency is 546 nM (active) and 5.49 µM (active) in experiment [1]; 5.45 µM (active) and 7.76 µM (active) in [2]; 0.386 µM (active) in experiment [3]; 612 nM (active) and 4.36 µM (active) in experiment [6].

As for `CCCCCCCCCCCCCCCC[N+](C)(C)C`, the Potency in [1] was 16.8 µM (active) and 38.9 µM (active) and 23.7 µM (active); in [2], 21.1 µM (active) and 3.89 µM (active); in [3], 14.9 µM (active) and 43.6 µM (active); in experiment [6], 23.7 µM (active) and 49 µM (active).

In the case of `c1ccc2c(c1)[nH]c1cnccc12`, the Potency result in experiment [1], in [2], in experiment [3] and in experiment [6] was “inactive” in each case.

As for `CCCCN(CCCC)C(=S)[S-].CCCCN(CCCC)C(=S)[S-].[Zn+2]`, the Potency in experiment [1] is 6.16 µM (active); in experiment [2] it was 12.3 µM (active); in [3] it was 8.7 µM (active); in experiment [6], 13.8 µM (active).

Turning to `O=[N+]([O-])c1cc(C(F)(F)F)c(Cl)c([N+](=O)[O-])c1Cl`, the Potency in experiment [1] was 11 µM (active); in [2] it was 7.76 µM (active); in experiment [3] it was 7.76 µM (active); in experiment [6], 38.9 µM (active).

For the molecule `Cc1c(Cl)c(=O)oc2cc(OP(=O)(OCCCl)OCCCl)ccc12`, the Potency result in [1], in experiment [2], in [3] and in [6] was “inactive” in each case.

As to `N#CSCSC#N`, the Potency in [1] is 50.1 µM (active) and 43.2 µM (active); in [2] it was 44.6 µM (active) and 48.5 µM (active). For the same molecule, the Potency result in experiment [3] and in experiment [7] was “inactive” in each case. Also, the call in [4] was inactive.

On to `CCCCCCCCCCCCCCCCCCn1cc[n+](C)c1`, for which the Potency was 10.9 µM (active) in experiment [1], 7.72 µM (active) in experiment [2], 48.7 µM (active) in experiment [3] and 34.5 µM (active) in experiment [6].

The values are drawn from PubChem BioAssay (Tox21).
